# Source: PubChem BioAssay
# Activity calls are given as the source filed them.
# What was measured:
# [1] = binders of probe aFSTL3 on microarray, primary screen, stem cell growth factor project, biochemical, small-molecule microarray, fluorescence 635/667 (AID 1064); details: higher = more signal;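 note: measures binding of the biotinylated anti-FSTL3 antibody to printed compounds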
# [2] = binders from COS7 lysate, DM2A8 probe, primary screen, torsin A project, cell lysate, small-molecule microarray, fluorescence 635/667 (AID 1065); details: higher = more signal, COS7 lysate expressing mutant human TOR1A
# [3] = binders of probe aFGF2 on microarray, primary screen, stem cell growth factor project, biochemical, small-molecule microarray, fluorescence 635/667 (AID 1067); details: higher = more signal;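 note: measures binding of biotinylated aFGF2 protein to printed compounds on slides; z-score merges feature fluorescence and signal-to-noise across triplicate slides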
# [4] = binders of probe aFGF10 on microarray, primary screen, stem cell growth factor project, biochemical, small-molecule microarray, fluorescence 635/667 (AID 1071); details: higher = more signal;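 note: score merges 667 nm spot intensity and signal to noise from triplicate slides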
# [5] = biological target: Neurogenic locus notch homolog protein 2 (Homo sapiens) (UniProt Q04721); experiment: Notch2 binders on small-molecule microarrays, primary screen, biochemical, small-molecule microarray, 635 nm fluorescence, stem cell growth factors (AID 1073); details: Notch2 binding, higher = more signal
# [6] = biological target: Pro-neuregulin-1, membrane-bound isoform (Homo sapiens) (UniProt Q02297); experiment: NRG1 binders on small-molecule microarrays, primary screen, psychiatric disease protein project, biochemical, small-molecule microarray, fluorescence 635/667 (AID 1075); details: NRG1 binding, 635 nm fluorescence, higher = more signal;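 note: score combines 667 nm spot fluorescence with signal to noise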
# [7] = system: Neuregulin-1 EGF-like domain; experiment: binders of neuregulin-1 EGF-like domain, primary screen, biochemical, small-molecule microarray, 635 nm fluorescence (AID 1081); details: small-molecule microarray binding, higher = more signal;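 note: binding of the protein to compounds printed on small-molecule microarray slides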
# [8] = FRG1 promoter luciferase signal modulators, primary screen, FRG1 inhibition for FSHD, cell-based, C2C12 myotubes, firefly/Renilla luciferase, luminescence (AID 1084); details: higher = more signal, called active from +8 up or from −8 down
# [9] = binders of probe aFST on microarray, primary screen, stem cell growth factor project, biochemical, small-molecule microarray, fluorescence 635/667 (AID 1086); details: higher = more signal;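 note: score merges 667 nm fluorescence with signal-to-noise of each printed compound spot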
# [10] = binders of probe aHhip on microarray, primary screen, stem cell growth factor project, biochemical, small-molecule microarray, fluorescence 635/667 (AID 1087); details: higher = more signal;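 note: score merges spot fluorescence at 667nm with spot signal to noise ratio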
# Sequence of Pro-neuregulin-1, membrane-bound isoform (Homo sapiens) (Q02297 whole entry, looked up, the tested form may be a part, canonical isoform): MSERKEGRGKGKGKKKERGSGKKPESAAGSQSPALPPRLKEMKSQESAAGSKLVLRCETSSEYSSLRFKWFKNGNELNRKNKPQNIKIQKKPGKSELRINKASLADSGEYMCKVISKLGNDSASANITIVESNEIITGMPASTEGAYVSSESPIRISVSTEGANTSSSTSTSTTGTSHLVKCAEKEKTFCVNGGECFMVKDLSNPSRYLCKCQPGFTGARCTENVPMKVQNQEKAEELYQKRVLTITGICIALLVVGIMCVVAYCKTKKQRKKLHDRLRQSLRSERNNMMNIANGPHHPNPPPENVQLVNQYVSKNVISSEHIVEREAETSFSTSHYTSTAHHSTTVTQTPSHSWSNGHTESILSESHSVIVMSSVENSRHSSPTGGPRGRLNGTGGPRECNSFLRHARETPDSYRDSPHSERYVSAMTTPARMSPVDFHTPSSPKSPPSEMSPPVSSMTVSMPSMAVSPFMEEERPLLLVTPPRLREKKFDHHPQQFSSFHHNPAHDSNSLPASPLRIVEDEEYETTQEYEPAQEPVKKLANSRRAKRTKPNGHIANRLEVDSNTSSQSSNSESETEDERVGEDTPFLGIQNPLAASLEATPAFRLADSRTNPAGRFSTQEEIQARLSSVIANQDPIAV
# Sequence of Neurogenic locus notch homolog protein 2 (Homo sapiens) (Q04721 whole entry, looked up, canonical isoform): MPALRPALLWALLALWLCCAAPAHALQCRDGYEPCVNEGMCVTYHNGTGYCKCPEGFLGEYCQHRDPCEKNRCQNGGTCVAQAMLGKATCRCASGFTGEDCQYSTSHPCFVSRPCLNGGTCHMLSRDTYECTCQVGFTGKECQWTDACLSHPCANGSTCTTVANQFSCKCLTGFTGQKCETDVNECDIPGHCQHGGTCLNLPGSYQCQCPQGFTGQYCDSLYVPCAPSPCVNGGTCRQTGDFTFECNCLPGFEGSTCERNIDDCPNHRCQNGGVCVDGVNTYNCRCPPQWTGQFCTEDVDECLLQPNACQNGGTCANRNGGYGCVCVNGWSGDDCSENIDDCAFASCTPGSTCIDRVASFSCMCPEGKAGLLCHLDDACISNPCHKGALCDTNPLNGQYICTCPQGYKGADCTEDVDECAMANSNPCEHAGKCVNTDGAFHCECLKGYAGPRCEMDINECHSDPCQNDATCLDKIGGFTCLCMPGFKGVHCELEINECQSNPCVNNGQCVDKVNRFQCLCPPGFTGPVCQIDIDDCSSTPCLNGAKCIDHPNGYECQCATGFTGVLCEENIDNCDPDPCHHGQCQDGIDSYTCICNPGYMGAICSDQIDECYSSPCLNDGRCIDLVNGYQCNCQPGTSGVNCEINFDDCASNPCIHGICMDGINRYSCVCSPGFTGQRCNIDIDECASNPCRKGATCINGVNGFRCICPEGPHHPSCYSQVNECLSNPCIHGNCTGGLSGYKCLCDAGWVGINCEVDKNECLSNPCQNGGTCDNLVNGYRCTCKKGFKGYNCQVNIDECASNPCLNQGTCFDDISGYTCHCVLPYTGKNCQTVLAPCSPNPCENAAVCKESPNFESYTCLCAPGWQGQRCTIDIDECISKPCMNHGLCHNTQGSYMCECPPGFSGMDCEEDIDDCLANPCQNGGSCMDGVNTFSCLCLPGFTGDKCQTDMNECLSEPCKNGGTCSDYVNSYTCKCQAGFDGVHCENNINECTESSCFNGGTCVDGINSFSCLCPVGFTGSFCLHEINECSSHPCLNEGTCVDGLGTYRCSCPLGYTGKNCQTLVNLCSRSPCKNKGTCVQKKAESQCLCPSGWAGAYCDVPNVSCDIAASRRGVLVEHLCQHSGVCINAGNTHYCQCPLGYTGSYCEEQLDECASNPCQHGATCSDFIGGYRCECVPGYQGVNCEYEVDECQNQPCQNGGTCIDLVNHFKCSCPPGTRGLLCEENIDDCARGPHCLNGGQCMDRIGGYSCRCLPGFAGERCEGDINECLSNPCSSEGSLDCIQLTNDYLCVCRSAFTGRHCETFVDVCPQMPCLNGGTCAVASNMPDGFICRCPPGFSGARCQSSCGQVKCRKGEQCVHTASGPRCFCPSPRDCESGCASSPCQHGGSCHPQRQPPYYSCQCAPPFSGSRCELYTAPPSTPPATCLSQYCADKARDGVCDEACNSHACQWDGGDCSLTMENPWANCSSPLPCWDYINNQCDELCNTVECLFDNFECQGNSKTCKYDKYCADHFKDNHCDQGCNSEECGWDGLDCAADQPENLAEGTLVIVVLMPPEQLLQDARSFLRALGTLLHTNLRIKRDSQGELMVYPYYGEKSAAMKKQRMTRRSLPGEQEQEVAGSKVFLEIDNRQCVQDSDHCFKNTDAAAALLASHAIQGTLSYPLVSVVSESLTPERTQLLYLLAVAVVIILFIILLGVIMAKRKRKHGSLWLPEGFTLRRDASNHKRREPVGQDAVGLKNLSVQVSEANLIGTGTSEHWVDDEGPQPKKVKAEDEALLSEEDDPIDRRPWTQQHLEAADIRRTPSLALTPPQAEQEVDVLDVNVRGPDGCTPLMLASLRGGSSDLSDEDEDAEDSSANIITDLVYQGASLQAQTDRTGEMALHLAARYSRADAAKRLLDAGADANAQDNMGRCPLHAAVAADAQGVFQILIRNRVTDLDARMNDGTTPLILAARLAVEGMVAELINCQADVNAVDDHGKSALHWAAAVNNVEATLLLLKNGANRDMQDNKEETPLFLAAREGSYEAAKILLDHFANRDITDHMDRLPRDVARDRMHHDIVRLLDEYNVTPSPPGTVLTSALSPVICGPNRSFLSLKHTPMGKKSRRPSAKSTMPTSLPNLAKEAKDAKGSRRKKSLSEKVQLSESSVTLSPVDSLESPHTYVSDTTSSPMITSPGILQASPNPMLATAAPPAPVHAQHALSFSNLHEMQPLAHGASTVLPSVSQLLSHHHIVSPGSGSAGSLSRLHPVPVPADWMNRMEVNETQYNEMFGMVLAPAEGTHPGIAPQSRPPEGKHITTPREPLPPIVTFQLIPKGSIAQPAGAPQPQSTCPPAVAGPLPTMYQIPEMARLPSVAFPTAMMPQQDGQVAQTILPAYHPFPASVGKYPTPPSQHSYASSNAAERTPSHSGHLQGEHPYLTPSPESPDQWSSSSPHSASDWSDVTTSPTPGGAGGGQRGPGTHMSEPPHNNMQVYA
Compound,composite z-score [1],composite z-score [2],composite z-score [3],composite z-score [4],composite z-score [5],composite z-score [6],composite z-score [7],z-score [8],composite z-score [9],composite z-score [10]
Cc1ccc(S[C@]2(C(=O)NC3CC3)CC(=O)N(C3Cc4ccccc4C3)[C@@H]2c2ccc(CO)cc2)cc1,0.631,-0.233,0.11,-0.563,-0.363,1.08,0.836,-2.83 (inactive),-0.175,-0.134
COC(=O)[C@@]1(Cc2ccc(F)cc2)[C@H]2c3cc(C(=O)N(C)C)n(Cc4nc5ccccc5[nH]4)c3C[C@H]2CN1C(=O)c1ccccc1,0.258,-1.35,0.349,0.841,1.66,2.13,1.13,-0.169 (inactive),1.36,-0.139
CC(C)C(CO)N1C(=O)[C@@H]2[C@H]3C(=O)OCC=C[C@H]3OC23C=CCN(C(C)C)C(=O)[C@@H]13 (stereo not given in full),-0.25,-0.615,-0.187,-0.271,-0.142,0.814,-0.677,-0.724 (inactive),-0.422,-0.374
O=C1NC(=O)C2C1C=CC(C(O)C(c1ccccc1)c1ccccc1)N2Nc1ccc(Cl)cc1Cl (stereo not given),0.246,-0.471,0.103,0.501,1.49,0.782,0.756,1.04 (inactive),1.44,0.0373
O=C1O[C@H](c2ccccc2)[C@H](c2ccccc2)N2[C@H]1[C@@H](C(=O)N1CCN(c3ncccn3)CC1)[C@]1(C(=O)Nc3ccc(C#CC4=CCCCC4)cc31)[C@H]2c1ccc(O)cc1,-0.001,0.542,-0.0523,0.768,1.28,1.11,1.24,-0.63 (inactive),0.502,-0.201
O=C1OCCC/C=C\[C@H]2OC34C=CCN(Cn5nnc6ccccc65)C(=O)[C@H]3N(CCCCCCO)C(=O)[C@@H]4C12 (stereo not given in full),0.144,1.57,-0.167,-1.04,-0.969,0.0553,1.25,-0.584 (inactive),-0.582,-0.273
CN1C(=O)C2C=CC(C(O)c3ccc(-c4ccccc4)s3)N(N(c3ccccc3)c3ccccc3)C2C1=O (stereo not given),0.415,-0.235,0.0034,0.199,1.15,0.782,0.949,0.685 (inactive),0.422,0.248
CC(C)[C@@H](CO)NC(=O)[C@H]1[C@@H](c2ccccc2)N(c2ccccc2)O[C@@H]1C,-0.5,-0.245,-0.143,0.439,-0.208,-0.0453,0.396,-0.579 (inactive),-0.0238,-0.0237
O=C1O[C@@H](c2ccccc2)[C@@H](c2ccccc2)N2[C@@H](c3ccccc3OCCO)[C@]3(C(=O)Nc4ccc(C#CC5=CCCCC5)cc43)[C@@H](C(=O)Nc3nc4ccccc4s3)[C@H]12,-0.177,0.106,-0.0267,1.09,1.11,0.792,0.94,0.197 (inactive),0.438,-0.0346
COc1cc2c(cc1O)C(C1CC1)N(Cc1cc3c(cc1Br)OCO3)CC2 (stereo not given),0.423,0.97,-0.119,-0.974,-0.695,0.502,1.02,1.21 (inactive),-0.734,-0.394
CCCC#C[Si](O[C@H](CC)c1cn([C@H](CO)Cc2ccccc2)nn1)(C(C)C)C(C)C,-0.503,0.236,-0.0856,0.449,0.769,0.471,0.988,0.889 (inactive),-0.0393,-0.0003
C[C@@]1([C@@H](NC(=O)c2ccccc2)c2ccc(-c3ccccc3)cc2)C[C@H]1C1CCCCC1,0.742,-0.671,0.0891,-0.227,1.16,-0.0156,-0.382,2.09 (inactive),0.57,0.122
CC(C)(C)C(=O)N[C@@H](c1ccc(Cl)cc1)[C@]1(C)C[C@H]1C1CCCCC1,1.05,0.845,0.282,0.57,1.51,2.09,1.19,-1.52 (inactive),1.47,0.0053
CC1(C)[C@@H]2CC(C(O)C3C=CC4C(=O)N(c5ccccc5)C(=O)C4N3Nc3ccccc3)=C[C@H]1C2 (stereo not given in full),0.11,-0.6,0.062,0.45,1.03,1.15,0.886,-0.559 (inactive),0.889,0.142
COC(=O)[C@@]1(Cc2ccc(OC)cc2)[C@H]2c3cc(C(=O)N(C)C)n(CCN4CNCC4=O)c3C[C@H]2CN1C(=O)c1ccccc1,0.39,1.47,0.0432,-0.0075,1.27,1.51,1.3,0.124 (inactive),0.384,0.983
CC(C)N1C(=O)[C@@]2(Cc3ccccc31)c1ccccc1C(=O)N(C1CCCCC1)[C@H]2c1ccc(CO)cc1,-0.302,-0.0937,-0.132,0.397,0.184,0.452,1.24,0.0117 (inactive),-0.123,-0.296
